Screens (PubChem BioAssay)
NPC1 prom act – NPC1 promoter activation | Huh7 NPC1 promoter luciferase reporter, 24 h | Potency, µM (titrated, usually from 9.22 µM), for inactives: at the top dose activation, usual class: activators | actives 2.4% (n = 320,000) | AID 485313; note: % of control where 0% means no effect; nearly all actives have a fitted effect of over 60% in size
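Stably transfected Huh7 (NPC1 promoter→luciferase), 1500 cells/well in Opti-MEM + 10% FBS, 2 h settle, then compound 24 h at 37 °C. Luminescence after 10 min with Amplite reagent.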
ELG1 genotox – induces genotoxicity in HEK293T cells with luciferase-tagged ELG1; HEK293T ELG1-luciferase reporter, luminescence, 16 h; actives 1.3% (n = 330,000); Potency, µM (titrated, usually from 46 µM), without a hit: at the highest dose activity change, positive = activation, usual class: activators; note: % of control where 0% means no effect; nearly all actives have a fitted effect of over 60% in size
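Luminescence read-out: rising ELG1-luciferase signal, reflecting elevated ELG1 protein under genetic stress, flags genotoxic compounds. Cells were treated for 16 hr at 37 °C before ONE-Glo detection.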
SMN2 splice up – SMN2 splice variant enhancement | HEK293 SMN2-luciferase splicing reporter, luminescence, 30-36 h | actives 2.8% (n = 210,000) | Potency, µM (series often up to 46.1 µM), for inactives: at the highest dose activity change, positive = activation, usual class: activators | AID 1458; note: % of control where 0% means no effect; nearly all actives have a fitted effect of over 55% in size
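qHTS luciferase splicing reporter: luminescence rises when SMN2 exon 7 is included in transfected HEK293 cells. Compound exposure lasted 30-36 h at 37C, with 4.5 mM final sodium butyrate as control, followed by a ONE-Glo read.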
Rab9 prom act – activates the Rab9 promoter; Huh7 Rab9 promoter-luciferase reporter, luminescence, 24 h; Potency, µM (highest dose often 9.22 µM), inactives show at the highest dose activation, negative = inhibition, most hits filed as activators; actives 2.8% (n = 320,000); note: % of control where 0% means no effect; nearly all actives have a fitted effect of over 60% in size
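Luminescence read-out: Huh7 cells stably expressing Rab9-luciferase, treated 24 h with compound at 37 °C, then lysed with luciferase reagent for 10 min at ambient before reading.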
Luc counter – Kinase-Glo luciferase inhibition (counter-screen); Potency, µM (titrated, usually from 38.3 µM), for the others: at the top dose activity change, negative = inhibition, hits mostly inhibitors; Q27757; Kinase-Glo luciferase, ATP luminescence, 8 min; actives 0.28% (n = 200,000); note: % is set by controls: 0 for no effect and ±100 for the full control effect; nearly all actives have a fitted effect of over 60% in size
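Kinase-Glo luciferase light output from ATP and luciferin was measured with 10 uM ATP, within the enzyme's linear range. Buffer: 50 mM imidazole pH 7.2, 50 mM KCl, 7 mM MgCl2, 0.01% Tween 20, 0.05% BSA; luminescence read after 8 min at ambient temperature.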
FLuc counter – inhibits or activates purified firefly luciferase, miR-21 counter-screen; P08659; purified FLuc, Km substrates, luminescence inhibition; Potency, µM (highest dose often 57.5 µM), without a hit: at the highest dose activity change, negative = inhibition, hits mostly inhibitors; actives 6.9% (n = 360,000); AID 588342;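 note: plate controls were vehicle for no effect and reference inhibitor for full effect; nearly all actives have a fitted effect of over 55% in size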
Target sequence (P08659 whole entry, looked up): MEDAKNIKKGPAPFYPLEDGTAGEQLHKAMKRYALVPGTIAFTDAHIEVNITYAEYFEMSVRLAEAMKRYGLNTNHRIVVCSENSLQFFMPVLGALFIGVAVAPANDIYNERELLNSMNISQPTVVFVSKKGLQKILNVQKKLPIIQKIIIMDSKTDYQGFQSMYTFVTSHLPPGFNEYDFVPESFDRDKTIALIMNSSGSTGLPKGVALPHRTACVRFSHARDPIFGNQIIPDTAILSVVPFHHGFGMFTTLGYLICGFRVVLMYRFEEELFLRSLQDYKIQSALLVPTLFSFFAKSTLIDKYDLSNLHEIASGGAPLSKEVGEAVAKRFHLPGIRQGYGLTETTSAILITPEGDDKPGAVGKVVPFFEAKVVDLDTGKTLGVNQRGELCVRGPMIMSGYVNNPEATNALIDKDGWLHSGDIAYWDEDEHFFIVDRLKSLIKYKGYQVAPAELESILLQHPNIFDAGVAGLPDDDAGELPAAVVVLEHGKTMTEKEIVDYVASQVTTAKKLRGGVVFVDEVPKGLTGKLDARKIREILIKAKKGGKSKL
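Purified P. pyralis luciferase (10nM final) with 10uM D-luciferin and 10uM ATP (Km levels) in 50mM Tris acetate pH 7.5, 10mM Mg acetate, 0.01% Tween-20, 0.05% BSA; qHTS 6-point titration, ~60 µM downward; luminescence read.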
Starred values were filed as active, the others as inactive; ? = inconclusive; / = no result given; [ ] = remark or other dose. Compounds with a hit are over-represented: about 7.3% of the library has one in this group of screens. Calls come from the whole dose curve; as a rule, active = well fitted curve in the direction sought with a large enough effect; inconclusive = small, poorly fitted or top-dose-only effect, or another doubt; inactive = no such curve, though single readings can be large; an effect the other way counts as inactive or inconclusive. Potency is the fitted concentration of half-maximal effect.

SMILES	NPC1 prom act	ELG1 genotox	SMN2 splice up	Rab9 prom act	Luc counter	FLuc counter
COc1ccc(OC)c(-c2cc(C(=O)Nc3cnn(Cc4ccc(Cl)cc4Cl)c3)no2)c1	/	/	-3%	/	/	2%
Cc1ccc(O)c(N=Cc2sc3ccccc3c2Cl)c1	16%	3%	-7%	21%	1%	1.5µM*
COc1cc(OC)c(OC)cc1/C=N/Nc1nc2ccccc2[nH]1	1%	1%	/	9%	/	-14%
O=C1CSC(=S)N1/N=C/c1ccc2c(c1)OCCO2	-4%	0%	/	-4%	/	17µM*
CCOc1ccc(OCC)c(NC(=O)CN(C)S(=O)(=O)c2ccc3[nH]c(=O)oc3c2)c1	/	/	/	/	/	-5%
Cc1ccc(-c2nnc(Cc3ccc([N+](=O)[O-])cc3)o2)cc1	?	?	/	2.2µM*	12%	-2%
COc1ccc(C(=O)c2c(C)oc3ccc(O)cc23)cc1	-5%	-5%	/	-3%	/	-14%
CC(C)(C)OC(=O)N1CCC(c2c(C(=O)N3CCN(c4ccccc4)CC3)cnn2-c2ccccc2)CC1	/	/	/	/	/	-5%
COc1ccc(/C=C/C(=O)NC(=S)N2CCN(c3ccccn3)CC2)cc1OC	-4%	-4%	/	-3%	0%	24µM*
Cn1c(O)c(N=Nc2ccccc2)c2ccccc21	-1%	3%	/	-2%	/	27µM*
C=C1CC[C@H](O)C/C1=C/C=C1\CCC[C@]2(C)[C@@H]([C@H](C)CCCC(C)(C)O)CC[C@@H]12	/	/	-8%	/	-2%	/
CNC(=O)c1cc(C(=O)c2ccc(C(F)(F)F)cc2)c[nH]1	20%	?	/	19%	/	?
Oc1nc(Nc2ccc(F)cc2)sc1/C=C1\C=Nc2ccccc21	14%	-1%	/	17%	/	?
COc1ccccc1/C=N/NC(=O)c1cccc(NC(=O)c2ccccc2Cl)c1	1%	1%	0%	-5%	0%	?
COC(=O)CSc1nc2cc(C)ccc2cc1C#N	1.6µM*	?	18µM*	1.4µM*	1%	13µM*
CC1CCN(c2nc3ccc(C(=O)NCc4ccccc4Cl)cc3s2)CC1	/	/	-10%	/	/	6.7µM*
Cc1ccc(-n2nnc(-c3nsc(NC(=O)c4ccccc4C)n3)c2C)cc1Cl	/	/	/	/	/	0%
O=C(N/N=C/c1ccc(O)cc1O)c1cc(-c2ccccc2)n[nH]1	/	/	/	/	1%	/
CSc1nsc(SC)c1C(=O)Nc1ccc(C(C)(C)C)cc1	16%	0%	/	13%	/	11µM*
COc1ccc(-c2cn3ccccc3n2)cc1[N+](=O)[O-]	4µM*	?	11µM*	1.4µM*	?	1.7µM*
Cc1ccc2c(c1)-c1c(cnn1CC(=O)N1CCN(c3cccc(C(F)(F)F)c3)CC1)CO2	/	/	1%	/	/	-9%
CCOc1ccccc1C(=O)N1CC(=O)Nc2ccc(C)cc2C1c1ccccc1 (configuration not stated)	/	/	23%	/	/	5%
O=C(NC1CC1)c1ccc(Cn2c(SCc3ccc(F)cc3)nc3cccnc32)cc1	/	/	/	/	/	1.7µM*
COc1ccccc1NC(=O)Cn1c(=O)n(Cc2ccccc2)c(=O)c2c1c1cc(C)ccc1n2C	/	/	/	/	/	-1%
CSc1ccccc1OCc1cc(C(=O)N2CCCC2c2nonc2C)no1 (configuration not stated)	2µM*	?	/	2.2µM*	/	8.5µM*
SMILES	NPC1 prom act	ELG1 genotox	SMN2 splice up	Rab9 prom act	Luc counter	FLuc counter
COc1ccc(Br)cc1C(=O)Nc1ccc(Cc2ccncc2)cc1	9%	-2%	-29%	1%	0%	?
CCN(c1ccc(NC(=O)COC(=O)c2ccc(C)c(S(=O)(=O)N3CCOCC3)c2)cc1)C(C)C	/	/	-9%	/	-2%	17µM*
CCC(=O)Nc1cccc(NC(=S)NC(=O)c2ccc(C)cc2)c1	2µM*	?	10µM*	1.6µM*	5%	6.7µM*
CN(C)c1ccc(NC(=O)CCn2c(=S)oc3ccccc32)cc1	13%	16%	1%	17%	0%	4.3µM*
CCOC(=O)c1ccc(N2CCN(c3cc(C)ccc3C)CC2)c(NC(=O)Nc2ccccc2)c1	/	/	/	/	/	4%
Cc1ccsc1/C=N/Nc1nc(=O)[nH]nc1C	?	?	18µM*	2.8µM*	4.5µM*	?
O=C(CCCN1C(=O)/C(=C/c2ccccc2)SC1=S)Nc1ccc(C(=O)O)c(O)c1	-3%	2%	/	3%	/	12µM*
COc1cc(/C=C2\CCc3ccccc3C2=O)cc(OC)c1OC	1%	0%	-35%	-2%	1%	?
NS(=O)(=O)OCC1CCCCC1	-1%	-3%	/	0%	/	3%
O=C(NCc1ccccc1)C1CCN(S(=O)(=O)c2ccc3c(c2)CCCN3C(=O)C2CCC2)CC1	/	/	/	/	/	-9%
O=C(c1ccc2c(c1)N(Cc1ccc(Cl)cc1)C(=O)c1ccccc1S2=O)N1CCN(c2ccccc2F)CC1 (configuration not stated)	/	/	-8%	/	/	-2%
COc1ccc(C=C(c2nc3ccccc3s2)c2nc3ccccc3s2)cc1O	0%	?	-50%	6%	-3%	11µM*
O=C(/C=C/c1c[nH]c2ccccc12)c1ccccc1	3.2µM*	16µM*	10µM*	3.5µM*	-1%	5.4µM*
CCCCCCc1cc2cc(C(=O)NC)c(=N)oc2cc1O	-1%	-3%	-9%	2%	-5%	-7%
CN1N=C(/C=C/c2ccccc2)CCC1=O	-24%	?	?	?	?	?
CCOC(=O)CCc1c(C)c2ccc(OCC(=O)N3CCOCC3)c(C)c2oc1=O	6%	-4%	/	5%	/	-2%
O=C(COc1ccccc1F)Nc1ccc(OCc2cc(=O)n3ccccc3n2)cc1	/	/	/	/	/	-9%
Cc1cccc(C)c1-n1c(C)cc(/C=C2\NC(=O)NC2=O)c1C	-1%	14%	12%	-8%	-2%	?
O=C(O)c1ccc(/C=C2\COc3ccccc3C2=O)cc1	-3%	-5%	/	-8%	/	19µM*
CCN(c1ccc(OCC(=O)OCC(=O)c2c(N)n(C)c(=O)n(C)c2=O)cc1)S(=O)(=O)c1ccccc1	3%	-1%	1%	9%	0%	12µM*
CCOC(=O)CNC(=O)c1ccc(Cl)s1	-5%	-2%	-7%	-2%	0%	-11%
CC1CCCC(C)N1C(=O)c1cc(-c2ccco2)on1 (configuration not stated)	3%	29%	/	8%	/	-16%
O=C(Nc1sc2c(c1C(=O)O)CCCCC2)c1cccnc1	25%	6%	/	28%	/	17µM*
COc1ccccc1-c1cc(C(=O)N2CCCC2)no1	2.5µM*	2.9µM*	/	2µM*	/	7.6µM*
S=C(c1ccc(-c2ccc(Br)cc2)o1)N1CCOCC1	3.5µM*	?	/	2µM*	/	3µM*
CCN(CC)S(=O)(=O)c1ccc(Nc2ccc(-c3ccc4c(c3)OCCO4)nn2)cc1	-6%	8%	-14%	18%	-4%	11µM*
CC1CC(C)CN(C(=O)Nc2ccc(Br)cc2)C1 (configuration not stated)	-1%	0%	11%	10%	1%	?
Cc1nc2ccccc2nc(C)c1=NOCc1cccc(F)c1	-2%	-6%	20µM*	-1%	1%	-11%
